# According to the supplement of paper PMC4894684:
# Counter-ions that a name gives are not always drawn. ± gives the standard deviation of the averaged measurements.
# Test system: Toxoplasma gondii RH (in HFF)
# Assay: parasite growth relative to the screen mean (all compounds = 100%); higher = less inhibition of parasite growth
# Settings: 5 µM; 72 h; oxygen 21 %
# Method in brief: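 Parasite growth was reported relative to the screen mean. In that scale, the mean of all compounds equals 100%, and values are averaged over two screens. Compounds from 10 mM DMSO stocks were pin-transferred to 5 µM final onto confluent human foreskin fibroblasts in 96-well plates, infected within 2 h with RH β-Gal–GFP Toxoplasma (MOI 1:5) and grown 72 h at 21% O2, with parasite number read by a CPRG β-Gal assay against in-plate standard curves. Uninfected host-cell viability was checked with CellTiter-Blue.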
row,Structure (SMILES),parasite growth
1,S=C(NC1CCCCC1)N1CCC(c2cnc[nH]2)CC1 [Thioperamide],124 ± 20%
2,CCCCC/C=C\C/C=C\C/C=C\C/C=C\CCCC(=O)Nc1ccc(O)cc1,31.3 ± 14%
3,Cc1cccc(C(C)c2c[nH]cn2)c1C (stereo not drawn) [Medetomidine hydrochloride],24.7 ± 22%
4,CC(C)(c1ccc(OCC2CO2)cc1)c1ccc(OCC2CO2)cc1 (stereo not drawn),157 ± 30%
5,N[C@@]1(C(=O)O)CC[C@@H](C(=O)O)C1,111 ± 27%
6,"C=CCN1CC[C@]2(C)c3cc(O)ccc3C[C@H]1C2C (single isomer, unassigned; (+))",97.7 ± 5.9%
7,Cc1[nH]c2ccc(O)cc2c1CCN [2-Methyl-5-hydroxytryptamine hydrochloride],139 ± 37%
8,C[C@@H]1O[C@@H](O[C@H]2C[C@@H](O)[C@]3(CO)[C@H]4[C@H](O)C[C@]5(C)[C@@H](C6=CC(=O)OC6)CC[C@]5(O)[C@@H]4CC[C@]3(O)C2)[C@H](O)[C@H](O)[C@H]1O [Ouabain],52.8 ± 8.2%
9,CN1CCC(c2c[nH]c3ccc(O)cc23)CC1,177 ± 16%
10,OC1CCCCC1N1CCC(c2ccccc2)CC1 (racemic) [(±)-Vesamicol hydrochloride],100 ± 8.3%
11,C[N+]1(C)CCc2cc3c(cc2[C@H]1[C@@H]1OC(=O)c2c1ccc1c2OCO1)OCO3 [(-)-Bicuculline methiodide],108 ± 8.7%
12,O=C(CCCN1CCC2(CC1)C(=O)N(Cc1cccc(F)c1)CN2c1ccccc1)c1ccc(F)cc1 [3'-Fluorobenzylspiperone maleate],< 0%
13,CCCN(CCC)C1Cc2cc(OC)c(OC)cc2C1,123 ± 7.5%
14,C[C@@]12C(=O)OC(=O)[C@]1(C)[C@H]1CC[C@@H]2O1 [Cantharidin],68.8 ± 46%
15,C=CCN1CC[C@]23c4c5ccc(O)c4O[C@H]2C(=O)CC[C@@]3(O)[C@H]1C5 [Naloxone hydrochloride],143 ± 14%
16,N[C@@H]1C[C@H]1c1ccccc1 [Tranylcypromine hydrochloride],130 ± 22%
17,"c1ccc(CC(c2ccccc2)N2CCCCC2)cc1 (racemic) [(±)-1-(1,2-Diphenylethyl)piperidine maleate]",124 ± 20%
18,c1ccc2c(c1)OCC(C1=NCCN1)O2 (stereo not drawn) [Idazoxan hydrochloride],111 ± 8.1%
19,CCCN1CCC[C@@H]2Cc3n[nH]cc3C[C@H]21 [(-)-Quinpirole hydrochloride],143.8 ± 1.3%

row,Structure (SMILES),parasite growth
1,C=C(C)CN1CC[C@@]23c4c5ccc(O)c4O[C@H]2c2[nH]c4ccccc4c2C[C@]3(O)C1C5 [SDM25N hydrochloride],77.5 ± 21%
2,NC(N)=Nc1ccc2[nH]c3c(c2c1)C[C@@]1(O)[C@H]2Cc4ccc(O)c5c4[C@@]1(CCN2CC1CC1)[C@H]3O5 [GNTI dihydrochloride],124 ± 2.5%
3,c1cc(Cc2cnc[nH]2)ccn1 [Immethridine dihydrobromide],133 ± 31%
4,COC(=O)[C@@H](N)CCCNC(=N)N[N+](=O)[O-] [L-NAME hydrochloride],81.5 ± 24%
5,N[C@H](C(=O)O)c1cc(O)no1 [Ibotenic acid],136 ± 26%
6,Cc1ncc(CN2CC=C(c3ccccc3)CC2)c(N)n1,135 ± 13%
7,CC[C@@]1(O)C(=O)OCc2c1cc1n(c2=O)Cc2cc3ccccc3nc2-1 [Camptothecin],181 ± 36%
8,COc1ccc2c(c1)c(CCN1CCOCC1)c(C)n2C(=O)c1cccc(Cl)c1Cl,145 ± 22%
9,Fc1ccc(C(OCCN2CCN(C/C=C/c3ccccc3)CC2)c2ccc(F)cc2)cc1,32.9 ± 3.4%
10,Oc1ccc2c3c1O[C@H]1c4[nH]c5ccccc5c4C[C@@]4(O)[C@@H](C2)N(CC2CC2)CC[C@]314 [Naltrindole hydrochloride],148 ± 35%
11,CN(C)c1ccc(/C=C2\CCCN=C2c2cccnc2)cc1 [DMAB-anabaseine dihydrochloride],97.4 ± 15%
12,O[C@H]1[C@H](O)[C@@H](O)CN2CC[C@H](O)[C@H]12 [Castanospermine],150 ± 7.6%
13,NC(=S)N/N=C/c1coc2ccccc2c1=O.[Cl][Cu][Cl],37.1 ± 24%
14,c1ccc2nc(N3CCNCC3)ccc2c1 [Quipazine dimaleate],115 ± 8.3%
15,"c1ccc(C2CNCc3ccccc32)cc1 (stereo not drawn) [4-Phenyl-1,2,3,4-tetrahydroisoquinoline hydrochloride]",98.2 ± 12%
16,O=c1ccc2[nH]cc(C3=CCNCC3)c2[nH]1,65.2 ± 3.1%
17,C=CCN1CC[C@]23c4c5ccc(O)c4O[C@H]2/C(=N/NC(=O)c2ccccc2)CC[C@@]3(O)[C@H]1C5 [Naloxone benzoylhydrazone],108 ± 34%
18,COc1cc2c(c(OC)c1OC)-c1ccc(OC)c(=O)cc1[C@@H](NC(C)=O)CC2 [Colchicine],115 ± 27%
19,CN1CC[C@@H]2CN3CCc4cccc(c43)[C@@H]2C1 [SDZ SER 082 fumarate],165 ± 19%
